From PubChem BioAssay AID2174 (The Scripps Research Institute Molecular Screening Center, 2009)
About 500 (0.16%) of roughly 320,000 compounds were called active. The sample holds actives, similar compounds and a random draw of the others, so the mix is not that of the screen. A number with no mark means an inactive call.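 The calls were made as follows: active = inhibition above the mean of all tested compounds plus 3 SD, set per campaign (cut at about 14% in these data); inactive = the rest.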

Target: Acyl-protein thioesterase 1 (Homo sapiens) (UniProt O75608)
Sequence (O75608 whole entry, looked up): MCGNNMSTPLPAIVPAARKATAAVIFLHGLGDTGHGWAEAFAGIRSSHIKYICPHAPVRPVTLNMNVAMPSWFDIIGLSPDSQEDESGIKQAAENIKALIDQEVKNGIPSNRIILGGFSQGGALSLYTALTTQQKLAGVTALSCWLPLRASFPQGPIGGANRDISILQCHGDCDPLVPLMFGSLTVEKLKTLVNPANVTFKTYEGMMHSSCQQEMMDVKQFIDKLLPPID
Test: LYPLA1 inhibitors, primary screen, counter-screen for PME1 inhibitor project, biochemical, fluorescence polarization, FP-Rh probe ABPP (AID 2174);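 also: inhibitors block serine hydrolase probe labeling of LYPLA1 so polarization falls; 0% = enzyme with DMSO and 100% = wells lacking LYPLA1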
Conditions: recombinant LYPLA1, FP-Rh probe fluorescence polarization; at 5.9 µM; hits give high values

Compound	inhibition
CN1C(=O)c2ccccc2C(C(=O)NCCCN2CCCC2)C1c1c[nH]c2ccccc12 (centres undefined)	3.18%
Cc1ccc(S(=O)(=O)N2CCC(C(=O)N[C@@H](C)C(=O)NCc3ccccc3)CC2)cc1	-4.86%
CCN1CCN(CCNC(=O)c2ccc3c(c2)NC(=O)/C(=C\c2ccc(OC)c(OC)c2)S3)CC1	24.7% (active)
CCN(Cc1ccccc1)S(=O)(=O)c1cc(C(=O)O)ccc1OC	-4.32%
CCOCCCNC(=O)c1cn(CC(C)C)c(=O)c2c1c1ccccc1n2C	0.47%
COc1ccc(S(=O)(=O)N/N=C\c2ccc(OC)c(COc3ccc(C)cc3[N+](=O)[O-])c2)cc1	3.24%
O=C(COc1ccc2ccccc2c1)N1CCN(C(=O)c2cccs2)CC1	1.27%
O=C(CCn1c(SCC(=O)c2ccccc2)nc2ccccc2c1=O)NCc1ccc(F)cc1	33.2% (active)
CCNc1ccc(C(=O)OCC(=O)N2c3ccccc3NC(=O)C2(C)C)cc1[N+](=O)[O-]	2.28%
COc1ccc2c(c1)[C@H]1[C@H](CO2)[C@H](c2ccccc2)[C@]2(C)C(=O)Nc3cc(F)c(F)cc3C(=O)N12	-14.6%
O=C(COc1ccc(Cl)cc1)N1CCN(c2cccc(C(F)(F)F)c2)CC1	20.5% (active)
CC1=C(C)C(=O)OC(C(C)C2CCC3C4CC=C5CC(OC6OC(COC7OC(CO)C(O)C(O)C7O)C(O)C(O)C6O)CC(O)C5(C)C4CCC23C)C1 (centres undefined)	-11.7%
CCOc1ccc(S(=O)(=O)N2CCCCC2)cc1NC(=O)CN1CCCC1c1cccs1 (centres undefined)	-2.05%
C=CCNC(=S)NNC(=O)c1cc(Cl)ccc1OC	1.08%
COc1ccc(C(C)NC(=O)C2CCCC2)cc1 (centres undefined)	0.96%
Nc1nc(SCC(=O)NNc2c(Cl)cc(Cl)cc2Cl)n[nH]1	2.34%
CCOC(=O)/C(=N\Nc1ccccc1Cl)N(C)C1CCS(=O)(=O)C1 (centres undefined)	6.62%
CC(C)(C)c1ccc(CCC2OCC(CN3CCOCC3)O2)cc1 (centres undefined)	-1.79%
CCN(CC(=O)Nc1c(F)cccc1F)C(=O)c1ccc(S(=O)(=O)N2CCCCC2)cc1	0.21%
CCCc1ccc(OCC(O)CN2CCN(C(=O)OCC)CC2)cc1 (centres undefined)	2.73%
CCCCn1c(N)c(N(CCC(C)C)C(=O)CC2OC(=O)c3ccccc32)c(=O)[nH]c1=O (centres undefined)	16.4% (active)
Cc1ccc(S(=O)(=O)N2CCC(C(=O)N[C@@H](C)C(=O)NCCc3ccccc3)CC2)cc1	2.54%

Compound	inhibition
O=S(=O)(NCCCN1CCOCC1)c1ccc(F)c(Cl)c1	2.43%
COc1cccc(-c2nc(CS(=O)CC(=O)NCc3ccc(F)cc3)c(C)o2)c1 (centres undefined)	1.75%
CCCCCCCCCCCC(=O)O	1.07%
CC(C)S(=O)(=O)c1csc(NC(=O)Nc2ccc(Cl)cc2)c1Cl	-33.1%
COc1ccc(/C=C2\CCCC3C2=NN(C(=O)c2scnc2C)C3c2ccc(OC)cc2)cc1 (centres undefined)	-3.35%
CC(=O)Nc1ccc(C(=O)N(C2=NC(C)CS2)c2ccc(Cl)cc2)cc1 (centres undefined)	-16.3%
COc1cccc(OC)c1C(=O)NC(=S)Nc1ccc(N2CCOCC2)c(Cl)c1	-4.94%
O=C(CSc1nc2ccccc2c(=O)n1-c1ccc(F)cc1)NC1CC1	0.87%
C=CCNC(=O)c1cc(-c2ccccc2O)on1	-0.65%
O=C(O)c1ccccc1-c1ccccc1C(=O)NCCc1ccccc1	-3.92%
Cc1cccc(-n2c(SCC(N)=O)nc3c(c2=O)C2(CCCCC2)Cc2ccccc2-3)c1	-3.86%
O=c1[nH][nH]c(C(F)(F)F)c1C=NCc1ccccc1Cl	1.78%
O=C(NCCc1ccccc1)C(=O)NCC1OCCN1S(=O)(=O)c1cccs1 (centres undefined)	2.86%
O=C(NCCCN1CCCCC1)C1CCCN(c2ncnc3c2nc2n3CCCCC2)C1 (centres undefined)	4.5%
O=C(COC(=O)CCOc1ccccc1)Nc1cc(S(=O)(=O)N2CCCCC2)ccc1Cl	-5.97%
CCCCn1c(N)c(N(CCC(C)C)C(=O)c2ccc(COc3ccccc3)o2)c(=O)[nH]c1=O	2.38%
O=C(N/C(=C\c1ccc(F)cc1)C(=O)N1CCCCCC1)c1ccccc1	-1.76%
CCOc1ccccc1N1CCN(C(=O)c2ccc3[nH]c(C)c(C)c3c2)CC1	14.2% (active)
CN(C)c1ccc(N/C=C/C(=O)C(F)(F)F)cc1	-5.36%
Cc1ccc(N(CC(=O)NC2CCCCC2)C(=O)CCCC(=O)Nc2ccccn2)c(C)c1	-5.08%
CCN1C(=NCCc2cccnc2)N[C@@H](c2ccccc2)C(C(=O)OC)=C1C	-0.51%
COc1cc(OC)cc(-c2c(-c3ccc(F)cc3)c3cc(-c4ccc5cc[nH]c5c4)ccc3n2C)c1	-1.29%
